The source of these data is PubChem BioAssay (Tox21).

Results filed as inconclusive are left out. Values without a mark were called inactive. Active and inactive are the calls of the source. Unless noted, calls come from the whole dose curve; as a rule, active = well fitted curve in the direction sought with a large enough effect in the repeat runs; inconclusive = weak or mixed curves; inactive = no such curve, though single readings can be large; an effect the other way counts as inactive or inconclusive.

The nature of assay [1]: qHTS assay to identify aromatase inhibitors - cell viability counter screen (AID 743084;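 note: cells stimulated with testosterone during compound exposure; nearly all actives have a fitted effect of over 55% in size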). (In qHTS, concentration-response curves come from the screen itself.)
Assay [2] has as its target Aryl hydrocarbon receptor (Homo sapiens) (UniProt P35869). Nature of the assay: qHTS assay to identify small molecule that activate the aryl hydrocarbon receptor (AhR) signaling pathway (AID 743085).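 For activation: HG2L7.5c1 human HepG2 liver cells with stably integrated DRE-driven firefly reporter; series mostly up to about 70 µM.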 Note: nearly all actives have a fitted effect of over 15% in size. Note: potency is the fitted concentration of half-maximal effect. In a few lines: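 Steps: seed HepG2-AhR-luc cells; allow 5 h at 37C; pin-transfer test compound or vehicle; incubate 24 h at 37C; add viability dye (30 min, 37C) and read fluorescence; add luciferase substrate (30 min, RT) and read luminescence.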

Assay [3] in a line: qHTS assay to identify small molecule that activate the aryl hydrocarbon receptor (AhR) signaling pathway - cell viability counter screen (AID 743086).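 Note: HepG2 liver cells carrying the AhR DRE luciferase reporter; series mostly up to about 70 µM; nearly all actives have a fitted effect of over 45% in size.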 In a few lines:
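HepG2-AhR-luc (HG2L7.5c1) cells, 4000/well, treated 24 h at 37 C with compound; viability measured as CellTiter-Fluor fluorescence after 30 min in the same wells as the luciferase read.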

Assay [4] concerns the target Peroxisome proliferator-activated receptor gamma (Homo sapiens) (UniProt P37231). Kind of assay: qHTS assay to identify small molecule agonists of the peroxisome proliferator-activated receptor gamma (PPARg) signaling pathway (AID 743094; active = well fitted activation curve with a large enough effect in the signal ratio in the repeat runs, not every such curve was filed as active; the % refers to the signal ratio). The method in brief: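 Quantitative HTS agonist mode: stable HEK293H line with UAS-beta-lactamase reporter under PPARg control, 17 h compound exposure at 37C, fluorescence after 1 h FRET substrate loading at room temperature.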

For assay [5] the target is unchanged. Nature of the assay: qHTS assay to identify small molecule antagonists of the peroxisome proliferator-activated receptor gamma (PPARg) signaling pathway (AID 743191; calls by dose curve; note: nearly all actives have a fitted effect of over 30% in size; note: potency is the fitted concentration of half-maximal effect). In a few lines:
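GeneBLAzer PPARg UAS-bla HEK293H cells, 5 h post-plating, exposed to compounds 17 h at 37C. LiveBLAzer B/G FRET substrate added for 1 h at room temperature; beta-lactamase reporter read by fluorescence intensity.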

Assay [6] is described as follows: qHTS assay to identify small molecule antagonists of the peroxisome proliferator-activated receptor gamma (PPARg) signaling pathway - cell viability counter screen (AID 743194). Note: nearly all actives have a fitted effect of over 55% in size. In a few lines:
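Cytotoxicity counter screen in PPARg-bla HEK293H cells, same wells as reporter assay. Compounds plus 50 nM rosiglitazone (final) for 17 h at 37 C, then viability read by CellTiter-Glo luminescence.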

Assay [7] can be described thus: qHTS assay for small molecule agonists of the antioxidant response element (ARE) signaling pathway (AID 743202; active = well fitted activation curve with a large enough effect in the signal ratio in the repeat runs, not every such curve was filed as active; the % refers to the signal ratio; note: potency is the fitted concentration of half-maximal effect). The method in brief: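 ARE-bla HepG2 cells (beta-lactamase reporter under the antioxidant response element), plated 5 hours, then exposed to compounds 16 hours at 37 C. LiveBLAzer B/G FRET substrate added for 2 hours at room temperature; fluorescence intensity read.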

The nature of assay [8]: qHTS assay for small molecule agonists of the antioxidant response element (ARE) signaling pathway - cell viability counter screen (AID 743203; calls by dose curve; note: nearly all actives have a fitted effect of over 55% in size). In a few lines: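 Seeded at 2,000 cells/well, ARE-bla HepG2 cells were incubated 5 hrs before compound addition. After 16 hrs of treatment at 37C with 5% CO2, CellTiter-Glo reagent was added and luminescence read 30 min later.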

Assay [9] is described as follows: qHTS assay for small molecule activators of the heat shock response signaling pathway - cell viability counter screen (AID 743209). Note: nearly all actives have a fitted effect of over 50% in size. The method in brief: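 First, HSE-bla HeLa cells were seeded at 1500 cells/well and kept overnight at 37 C. Next, compounds were pinned in and incubated 5 h. After the FRET substrate step, CellTiter-Glo was added and luminescence read 30 min later.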

Assay [10] is described as follows: qHTS assay for small molecule activators of the heat shock response signaling pathway (AID 743210; active = well fitted activation curve with a large enough effect in the signal ratio in the repeat runs, with a control signal flat, not every such curve was filed as active; the % refers to the signal ratio; note: series mostly up to about 63 µM). In a few lines:
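HSE-bla HeLa cells (beta-lactamase reporter under heat shock response elements), plated overnight, then exposed to compounds 5 h at 37 C; LiveBLAzer B/G FRET substrate added, 2.5 h at room temperature, fluorescence intensity read.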

Sequence of Aryl hydrocarbon receptor (Homo sapiens) (P35869 whole entry, looked up): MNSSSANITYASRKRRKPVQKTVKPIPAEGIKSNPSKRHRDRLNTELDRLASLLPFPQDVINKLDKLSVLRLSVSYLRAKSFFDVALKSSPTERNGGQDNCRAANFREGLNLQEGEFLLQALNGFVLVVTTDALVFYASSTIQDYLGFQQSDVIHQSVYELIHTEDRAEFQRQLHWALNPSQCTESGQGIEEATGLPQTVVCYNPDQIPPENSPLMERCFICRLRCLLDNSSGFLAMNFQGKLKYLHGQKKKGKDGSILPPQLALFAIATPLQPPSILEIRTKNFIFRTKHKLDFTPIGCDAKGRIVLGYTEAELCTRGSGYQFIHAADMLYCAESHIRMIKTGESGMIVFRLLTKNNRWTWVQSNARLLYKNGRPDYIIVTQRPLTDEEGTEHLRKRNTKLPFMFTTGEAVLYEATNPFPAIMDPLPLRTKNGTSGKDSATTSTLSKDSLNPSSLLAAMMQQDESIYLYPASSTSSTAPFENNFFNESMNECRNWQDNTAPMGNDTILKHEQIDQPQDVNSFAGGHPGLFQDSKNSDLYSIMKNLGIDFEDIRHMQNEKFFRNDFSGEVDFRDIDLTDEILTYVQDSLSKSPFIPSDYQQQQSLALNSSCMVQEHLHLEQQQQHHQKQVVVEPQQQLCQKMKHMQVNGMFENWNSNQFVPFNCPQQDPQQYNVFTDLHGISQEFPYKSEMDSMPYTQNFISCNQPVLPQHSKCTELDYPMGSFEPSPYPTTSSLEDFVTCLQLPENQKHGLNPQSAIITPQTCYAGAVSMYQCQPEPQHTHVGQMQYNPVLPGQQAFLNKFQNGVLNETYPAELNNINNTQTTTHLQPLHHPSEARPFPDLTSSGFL
Sequence of Peroxisome proliferator-activated receptor gamma (Homo sapiens) (P37231 whole entry, looked up): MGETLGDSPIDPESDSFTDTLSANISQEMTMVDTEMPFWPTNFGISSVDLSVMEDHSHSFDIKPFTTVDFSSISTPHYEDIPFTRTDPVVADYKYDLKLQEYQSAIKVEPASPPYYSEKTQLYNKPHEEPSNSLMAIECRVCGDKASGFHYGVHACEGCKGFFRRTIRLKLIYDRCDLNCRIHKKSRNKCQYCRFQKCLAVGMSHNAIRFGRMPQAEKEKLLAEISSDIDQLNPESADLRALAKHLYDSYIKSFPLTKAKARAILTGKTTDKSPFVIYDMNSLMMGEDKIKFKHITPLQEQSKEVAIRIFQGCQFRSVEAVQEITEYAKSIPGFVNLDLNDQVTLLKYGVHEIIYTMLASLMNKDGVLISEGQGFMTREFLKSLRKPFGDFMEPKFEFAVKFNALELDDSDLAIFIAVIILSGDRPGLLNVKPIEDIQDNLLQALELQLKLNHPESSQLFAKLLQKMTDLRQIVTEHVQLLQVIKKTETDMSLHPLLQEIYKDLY

With `CCOC(=N)CC(=O)OCC`, the Potency entry in assay [1], in assay [2], in assay [3], in assay [4], in [5] and in assay [6] was “inactive” each time. Further, the Potency result in assay [7], in [8], in assay [9] and in [10] was “inactive” each time.

Regarding `CCCCCCCCCCCC[N+](C)(C)CCCS(=O)(=O)[O-]`, the Potency result in assay [1], in assay [2], in assay [3], in [4], in [5] and in [6] was “inactive” each time. Further, the Potency result in assay [7], in assay [8], in assay [9] and in assay [10] was “inactive” in each case.

As to `Cc1cc(C(=C2C=CC(=Nc3ccc(S(=O)(=O)O)cc3S(=O)(=O)O)C=C2)c2ccc(Nc3ccc(S(=O)(=O)O)cc3)cc2)ccc1N`, the Potency entry in [1], in [2], in [3], in assay [4], in assay [5] and in assay [6] was “inactive” throughout. Besides, the Potency result in assay [7], in [8], in [9] and in assay [10] was “inactive” in each case.

As to `CCC(C(=O)OCCN(CC)CC)c1ccccc1` (centres undefined), the Potency result in assay [1], in [2], in assay [3], in assay [4], in assay [5] and in assay [6] was “inactive” throughout. Moreover, the Potency entry in [7], in [8] and in [10] was “inactive” throughout.

In the case of `CCCC1C(CC)=CC(CC)=CN1c1ccccc1` (centres undefined), the Potency result in assay [1], in assay [2], in [3], in [4], in assay [5] and in assay [6] was “inactive” each time. In addition, the Potency result in [8], in assay [9] and in assay [10] was “inactive” in each case. Moreover, the Potency in [7] was 54.5 µM (active).

Turning to `Nc1ccc(S(=O)(=O)O)c(N)c1`, the Potency entry in assay [1], in [2], in assay [3], in assay [4], in assay [5] and in [6] was “inactive” each time. The Potency entry in [7], in assay [8], in assay [9] and in assay [10] was “inactive” throughout.

For `CCCCCCCCSCCO`, the Potency entry in assay [1], in [2], in assay [3], in assay [4], in [5] and in [6] was “inactive” each time. Besides, the Potency result in assay [7], in assay [8], in [9] and in [10] was “inactive” in each case.

With `CCn1cc(C(=O)O)c(=O)c2cc(F)c(N3CCNCC3)nc21`, the Potency entry in assay [1], in [2], in assay [3], in [4], in assay [5] and in assay [6] was “inactive” in each case. Moreover, the Potency entry in assay [7], in assay [8], in assay [9] and in assay [10] was “inactive” in each case.

In the case of `COC(OC)(C(=O)c1ccccc1)c1ccccc1`, the Potency entry in assay [1], in assay [2], in assay [3], in assay [4], in [5] and in [6] was “inactive” in each case. For the same compound, the Potency result in assay [7], in assay [8], in assay [9] and in assay [10] was “inactive” in each case.

As to `CN1C(=O)CC(C)(c2ccccc2)C1=O` (centres undefined), the Potency entry in assay [1], in [2], in [3], in assay [4], in [5] and in assay [6] was “inactive” throughout. Also, the Potency result in [7], in [8] and in assay [9] was “inactive” each time.

As for `OC/C(Br)=C(\Br)CO`, the Potency entry in assay [1], in assay [2], in assay [3], in [4], in assay [5] and in [6] was “inactive” throughout. In addition, the Potency entry in assay [7], in [8], in [9] and in [10] was “inactive” throughout.

On to `CCOC(=O)c1ccccc1OC`, for which the Potency entry in assay [1], in assay [2], in assay [3], in [4], in assay [5] and in assay [6] was “inactive” in each case. Moreover, the Potency entry in assay [7], in assay [8], in [9] and in assay [10] was “inactive” in each case.

For `C[Si](NC1CCCCC1)(NC1CCCCC1)NC1CCCCC1`, the Potency entry in assay [1], in assay [2], in assay [3], in assay [4], in assay [5] and in [6] was “inactive” in each case. Also, the Potency entry in assay [8], in assay [9] and in assay [10] was “inactive” in each case.

Regarding `Cc1occc1C(=O)Nc1ccc(C(=O)N2CCC(F)(F)/C(=C\C(=O)N3CCC(N4CCCCC4)CC3)c3ccccc32)cc1`, the Potency result in [1], in assay [2], in assay [3], in assay [4], in [5] and in assay [6] was “inactive” throughout. Also, the Potency result in assay [8] and in [9] was “inactive” throughout.

On to `CC(C)OCC1CO1` (centres undefined), for which the Potency result in assay [1], in assay [2], in assay [3], in assay [4], in [5] and in [6] was “inactive” each time. The Potency result in [7], in [8] and in assay [9] was “inactive” each time.

Regarding `CCCCC(CC)COC(=O)COc1ccc(Cl)cc1C` (centres undefined), the Potency entry in [1], in [2], in assay [3], in assay [4], in assay [6] and in assay [7] was “inactive” throughout. For the same compound, the Potency result in [8], in assay [9] and in assay [10] was “inactive” throughout.

On to `O=S(=O)(c1ccccc1)c1ccc(Cl)cc1`, for which the Potency entry in assay [1], in [2], in assay [3], in assay [4], in assay [5] and in assay [8] was “inactive” in each case. In addition, the Potency result in assay [9] and in [10] was “inactive” throughout.

`CCCCCCCCCOC(C)=O`: the Potency entry in assay [1], in assay [2], in [3], in [4], in [5] and in assay [7] was “inactive” in each case. For the same compound, the Potency result in assay [8], in assay [9] and in [10] was “inactive” throughout.

Consider `CC(=O)OCC(=O)[C@@]12OC(C)(C)O[C@@H]1C[C@H]1[C@@H]3C[C@H](F)C4=CC(=O)C=C[C@]4(C)[C@@]3(F)[C@@H](O)C[C@@]12C`, for which the Potency result in assay [1], in assay [2], in assay [3], in assay [4], in assay [6] and in assay [7] was “inactive” in each case. Also, the Potency result in assay [8], in assay [9] and in assay [10] was “inactive” in each case.

On to `COC(=O)[C@@H]1CC2=CC(=O)CC[C@]2(C)[C@@]23O[C@@H]2C[C@@]2(C)[C@@H](CC[C@@]24CCC(=O)O4)[C@H]13`, for which the Potency entry in [1], in assay [2], in assay [3], in assay [4], in [6] and in assay [7] was “inactive” each time. For the same compound, the Potency entry in assay [8], in assay [9] and in assay [10] was “inactive” each time.

`O=C(O)c1snc(Cl)c1Cl`: the Potency result in assay [1], in assay [3], in assay [4], in assay [5], in [7] and in assay [8] was “inactive” each time. Also, the Potency entry in assay [9] was “inactive”. Also, the Potency in assay [2] is 61.1 µM (active).

For the compound `OCC1CC=CCC1` (centres undefined), the Potency entry in assay [1], in assay [2], in [3], in assay [4], in [6] and in assay [7] was “inactive” each time. Besides, the Potency entry in [8], in assay [9] and in [10] was “inactive” each time.

As to `N#C/C(=C1\SCC(c2ccccc2Cl)S1)n1ccnc1` (centres undefined), the Potency entry in [1], in assay [3], in [4], in [6], in assay [7] and in assay [8] was “inactive” in each case. For the same compound, the Potency entry in assay [9] was “inactive”. For the same compound, the Potency in assay [2] was 7.5 µM (active).

On to `CCCCCC=CCC=CCCCCCCCC(=O)OCC`, for which the Potency entry in assay [1], in assay [2], in assay [3], in assay [4] and in assay [8] was “inactive” throughout. Further, the Potency in assay [5] is 29.8 µM (active).
